Holding throughout (experiment): NCI-60 one-dose screen, 48 h (100 = growth as untreated, 0 = no growth, -100 = all killed)
What all share (details): 10 µM unless noted

Test [1] has as its system NCI-H23 lung.
Test [2] has as its system NCI-H226 lung.
For test [3], the system named is NCI-H322M lung.
In test [4] the test system is HOP-62 NSCLC.
The subject of test [5] is NCI-H460 lung.
Test [6] has as its system HOP-92 NSCLC.
Test [7] deals with NCI-H522 lung.
For test [8], the system named is A549/ATCC NSCLC.
The subject of test [9] is 786-0 renal.
Test [10] concerns COLO 205 colon.

From PubChem BioAssay (NCI) come the findings set out here.

This is part of a sample that, as a whole, favours compounds with a hit. Of some 83,000 tested, about 20% had one in any assay.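 The endpoint reported here, percent growth, reads 100 for growth as untreated, 0 for no net growth and -100 for all cells dead.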 Unmarked numbers belong to inactive results. Active and inactive are the calls of the source. Rule for the calls: active = growth percent below 10; inactive = the rest.

For `CCSC1=NC2C(N(CC)C(=O)N2CC)N1/N=C/C=C/c1ccccc1[N+](=O)[O-]` (stereo not given), the growth in test [1] was 21.9%; in [2], 47.1%; in test [3], 31.2%; in test [4] it was 33.7%; in test [5], 1.33% (active); in [6] it was 19.8%. The growth in [7] is -1.31% (active); in test [8], 19%; in test [9] it was 19%; in [10], 3.83% (active).

As for `Cc1ccccc1NC(=O)N/C(N)=N/c1nc(-c2cccc([N+](=O)[O-])c2)cs1`, the growth is 16.8% in test [1]; 58.8% in test [2]; 90.7% in test [3]; 42.3% in [4]; 27% in test [5]; 60.2% in test [6]. Further, the growth in test [7] is 18%; in [8], 54.2%; in test [9], 71.6%; in test [10], 37.5%.

On to `COc1ccc(-c2nc3sccn3c2-c2cc(-c3cc(OC)c(OC)c(OC)c3)on2)cc1`, for which the growth in test [1] is 88.6%; in [2] it was 116%; in [3] it was 102%; in test [4], 106%; in test [5], 78.3%; in [6], -17.4% (active). For the same molecule, the growth in test [7] is 87.9%; in test [8], 104%; in test [9], 96.6%; in test [10], 94.2%.

For the molecule `C[C@H](NC(=O)[C@@H]1CSSC[C@@H](NC(=O)c2nc3ccccc3cc2O)C(=O)NCC(=O)N1C)c1ccccc1`, the growth in [1] is 38.6%; in [2], 60.5%; in [3], 76.7%; in [4], 66.6%; in [5], 6.55% (active); in [6], 51.6%. Moreover, the growth was 24.7% in test [7], 42.9% in [8], -37.2% (active) in [9] and -63.7% (active) in [10].

As to `N=C1C(c2nc(-c3ccc(Br)cc3)cs2)=C(O)CN1Cc1cccnc1`, the growth in test [1] is 81.9%; in [2], 98.8%; in [3], 50.2%; in [4], 43.6%; in [5] it was 66.7%; in test [6], -47.3% (active). Also, the growth in [7] is 68.4%; in test [8], 60.6%; in test [9], 35.2%; in test [10] it was 87.5%.

As for `COc1cc(/C=N/n2c(CN3CCOCC3)nc3ccccc3c2=O)cc(OC)c1OC`, the growth was 98.9% in test [1]; 115% in test [2]; 90% in [3]; 96.4% in test [4]; 109% in [5]; 106% in [6]. The growth in test [7] is 97.9%; in test [8] it was 92.3%; in [9], 100%; in [10], 106%.

On to `O=c1[nH]nc(-c2ccccc2)c2c(-c3ccccc3)onc12`, for which the growth in test [1] was 50.4%; in [2] it was 55.4%; in test [3], 59.8%; in test [4], 34.4%; in [5] it was 17%; in test [6], -6.41% (active). The growth in test [7] is -22.5% (active); in [8], 58.5%; in test [9], 45%; in test [10] it was 11.3%.

With `N#Cc1c(-c2cccc(Cl)c2)cc(-c2cccc(F)c2)[nH]c1=O`, the growth in test [1] is 96.3%; in [2] it was 95.1%; in [3] it was 90.8%; in [4] it was 93.4%; in test [5], 95.9%; in [6], 55.3%. Moreover, the growth in test [7] is 85%; in test [8], 84.5%; in test [9], 90.3%; in [10], 109%.

Turning to `CC(=O)N1C(=S)NC(=O)C1Cn1c(-c2ccccc2)nc2ccccc21` (stereo not given), the growth in test [1] is 95.2%; in test [2], 93.6%; in [3] it was 96.8%; in test [4], 92.1%; in [5], 105%; in [6], 97.5%. The growth in test [7] was 86.9%; in [8], 102%; in test [9] it was 102%; in test [10], 108%.

In the case of `COc1cc(-c2n/c(=C\c3c(O)[nH]c4ccc(Cl)cc34)cc3c2=Nc2ccccc2-3)cc(OC)c1OC`, the growth is -2.92% (active) in [1]; 62.6% in test [2]; 68% in test [3]; -8.81% (active) in test [4]; -38% (active) in test [5]; -25.4% (active) in test [6]. In addition, the growth was -0.596% (active) in [7], -39.4% (active) in test [8], -37.1% (active) in [9] and 8.86% (active) in test [10].

For the molecule `COC(=O)[C@]12CC[C@@H](C)[C@H](C)[C@@H]1C1=CC[C@@H]3[C@@]4(C)C(C=O)=C[C@@](C)(CO)[C@@H]4[C@H](O)C[C@@]3(C)[C@]1(C)CC2`, the growth in test [1] was -17.1% (active); in test [2] it was 3.36% (active); in test [3], 32.9%; in test [4], 11.9%; in test [5] it was -35% (active); in test [6], -22.8% (active). Moreover, the growth was -37.5% (active) in [7], -1.72% (active) in [8], -30.4% (active) in test [9] and -28% (active) in [10].

For the molecule `N[C@@H](CCCCNCC(=O)O)C(=O)O`, the growth in test [1] was 95.1%; in test [2], 98.4%; in test [3] it was 110%; in test [4], 101%; in test [5], 103%; in [6], 64.5%. For the same molecule, the growth in [7] was 96.3%; in [8], 101%; in [9] it was 97.2%; in test [10], 111%.

With `O=C(Nc1cccc(Cl)c1)c1cc(N=Nc2ccc([N+](=O)[O-])cc2Cl)ccc1O`, the growth is 63% in [1]; 97% in test [2]; 94.2% in [3]; 72.9% in test [4]; 39.6% in test [5]; 28.3% in test [6]. The growth in [7] was -16.5% (active); in test [8] it was 67.8%; in test [9], 59.1%; in [10], 82.2%.

Consider `C#CCOc1nc(C)cc(C)c1C#N`, for which the growth in test [1] was 95.6%; in test [2], 97%; in test [3], 105%; in test [4], 92.2%; in test [5], 102%; in [6], 71.4%. Further, the growth in test [7] is 89.3%; in test [8], 97.7%; in [9], 99.6%; in test [10], 111%.

Turning to `Cc1cccc(Cc2cnc(NC(=O)/C=C/c3ccco3)s2)c1`, the growth was 28.2% in test [1]; 50.3% in test [2]; 37.8% in test [3]; 23.7% in test [4]; 3.34% (active) in test [5]; 78% in test [6]. The growth in test [7] was -12% (active); in test [8] it was 20%; in [9], 36%; in test [10] it was 2.49% (active).

Take `O=[N+]([O-])c1ccc(N2c3ccncc3Sc3ccncc32)cc1`: the growth in [1] is 102%; in [2] it was 105%; in [3], 105%; in test [4], 104%; in [5], 122%; in [6] it was 80.2%. Moreover, the growth in test [7] was 87.8%; in test [8], 110%; in test [9], 107%; in [10] it was 111%.

For the molecule `NC[C@H](O)c1ccc(O)c(O)c1`, the growth is 98.8% in test [1]; 109% in [2]; 110% in [3]; 105% in test [4]; 103% in test [5]; 65.8% in test [6]. The growth was 102% in [7], 109% in test [8], 108% in test [9] and 109% in test [10].

Consider `COc1cc(C2CC(=O)Nc3c2c(C)nn3-c2nc3ccccc3[nH]2)cc2c1OCC(=O)N2` (stereo not given), for which the growth was 74.6% in test [1]; 76.2% in [2]; 94% in test [3]; 80.8% in test [4]; 67.1% in test [5]; 56.9% in test [6]. Moreover, the growth is 71.4% in test [7], 66.8% in test [8], 58.5% in test [9] and 79.2% in test [10].

As to `N#Cc1nc2c(S(=O)(=O)c3ccc(Cl)cc3)c(N)n(Nc3cccc(Cl)c3)c2nc1C#N`, the growth was 44.7% in test [1]; 85.2% in [2]; 30.8% in test [3]; 40.2% in test [4]; 65.7% in test [5]; -33.2% (active) in test [6]. The growth in [7] is 57.3%; in test [8], 43.3%; in [9], 43.9%; in [10], 72.5%.

For the molecule `COc1cccc(-c2nc3sccn3c2-c2ccnc(NCCNS(=O)(=O)c3ccc(C(F)(F)F)cc3)c2)c1`, the growth in test [1] was 53.7%; in test [2] it was 34.8%; in test [3], 72.3%; in test [4], 62%; in test [5], 35.6%; in test [6] it was 34.4%. The growth in test [7] is 55.7%; in test [8], 38.1%; in test [9], 51.6%; in test [10], 28.5%.

For `NC(=N\N=C/c1cccc([N+](=O)[O-])c1)/C(N)=N\N=C/c1cccc([N+](=O)[O-])c1`, the growth in [1] is 78.4%; in test [2], 64%; in test [3], 110%; in test [4], 10.6%; in [5], -21.5% (active); in test [6], 73.9%. Further, the growth in test [7] is 66.9%; in test [8] it was 15.6%; in test [9], 109%; in test [10], 19.4%.

For the molecule `COc1ccc(C2c3ccc4ccccc4c3Oc3nc(C)[nH]c(=O)c32)cc1` (stereo not given), the growth in [1] is 92%; in test [2], 92.4%; in test [3], 101%; in test [4], 89%; in test [5] it was 99.4%; in [6], 91%. Further, the growth in [7] is 77%; in [8] it was 109%; in test [9], 107%; in [10] it was 110%.

In the case of `O=C(NC(Cc1nnc2n(Cc3ccccc3)c(=O)c3c4c(sc3n12)CCCC4)c1ccc(Cl)cc1)c1ccccc1` (stereo not given), the growth is 82.2% in [1]; 97.6% in test [2]; 108% in test [3]; 77.2% in test [4]; 101% in test [5]; 76.8% in [6]. The growth is 75.8% in [7], 98.9% in test [8], 38.3% in [9] and 106% in [10].

On to `COC(=O)[C@]12CC[C@@H](C)[C@H](C)[C@@H]1C1=CC[C@@H]3[C@@]4(C)C(C=O)=C[C@@](C)(COC(C)=O)C4=CC[C@@]3(C)[C@]1(C)CC2`, for which the growth is 7.56% (active) in test [1]; 11.2% in test [2]; 24.8% in test [3]; -7.82% (active) in test [4]; -29.1% (active) in test [5]; -9.34% (active) in test [6]. The growth in test [7] was -30.5% (active); in [8], 5.26% (active); in [9], -33.7% (active); in test [10], -66.5% (active).

For `COc1cc(C2CC(c3ccc(Nc4ccnc5cc(Cl)ccc45)cc3)=NN2C=O)cc(OC)c1OC` (stereo not given), the growth in test [1] was 89.2%; in test [2], 102%; in test [3], 107%; in test [4], 84.4%; in test [5], 57.2%; in test [6], -3.68% (active). Besides, the growth was 71.7% in [7], 72.4% in test [8], 63.8% in test [9] and 95.6% in test [10].

For `CC(CCc1ccc(Cl)c(Cl)c1)NCc1ccc(C(C)(C)C)cc1` (stereo not given), the growth in test [1] was 91.9%; in test [2] it was 83.9%; in test [3] it was 97.8%; in [4], 85.9%; in test [5] it was 90.6%; in [6] it was 59.5%. In addition, the growth in test [7] was 82.7%; in test [8] it was 60.8%; in test [9], 70.8%; in [10] it was -38.2% (active).

With `CCCCCCN(CCCCCC)c1ccc(/C=C2/SC(=O)N(c3nc(N4CCCC4)nc(N4CCCC4)n3)C2=O)c(C)c1`, the growth was 47.2% in [1]; 92.5% in [2]; 99% in test [3]; 119% in test [4]; 57.5% in test [5]; -3.12% (active) in test [6]. The growth was 53.2% in test [7], 54.2% in [8], 63.5% in [9] and 82.1% in test [10].
